Pf growth 48h = inhibits P. falciparum growth in the first generation, 48 h; P. falciparum luciferase growth in erythrocytes, 48 h; Potency, µM (highest dose often 28.7 µM), hits mostly inhibitors; 310,000 tested, 5.9% active; AID 504832
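Firefly luciferase activity from engineered P. falciparum reports growth; inhibitors lower the luminescent signal. Cultures contained 2% hematocrit erythrocytes at 0.1% final parasitemia.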
Pf growth 96h = P. falciparum growth inhibition at 96 hours. P. falciparum luciferase reporter growth, 96 h. 320,000 tested, 6.9% active. Potency, µM (top dose mostly 28.7 µM), actives largely listed as inhibitors
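P. falciparum expressing integrated firefly luciferase, in erythrocytes at 2% hematocrit, 0.05% parasitemia, incubated with compounds 96 h at 37 C, 5% CO2. Growth inhibition read as loss of luminescence; two-generation exposure targets delayed-death apicoplast inhibitors.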
HCV inh = inhibitors of hepatitis C virus infection; Huh7.5.1 HCVcc-Cre infection, luciferase reporter, 44 h; Potency, µM (highest dose often 41.8 µM), most hits filed as inhibitors; 340,000 tested, 3.4% active
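Cells (1,000/well) were plated 4 h before compound, then infected with HCVcc-Cre virus (~0.5 moi). After 44 h further culture, infection was read as luciferase luminescence following a 15 min substrate incubation at room temperature.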
NS1 inh = blocks influenza NS1 protein function; Potency, µM (top dose mostly 46.1 µM); 270,000 tested, 0.4% active; AID 2326; calls by dose curve; also: actives are rising curves; nearly all actives have a fitted effect of over 50% in size
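S. cerevisiae expressing influenza A NS1, grown in glucose, washed, then diluted 1:100 into pH 6.0 -URA galactose medium with 23 nl compound. Growth recovery read as OD600; NS1-free strain serves as control.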
Vaccinia mCherry = vaccinia inhibition (mCherry reporter) | Vaccinia virus mCherry reporter infection, fluorescence | Potency, µM (series often up to 36.5 µM), usual class: inhibitors | 310,000 tested, 0.63% active | AID 720579; calls by dose curve; tested in A549 cells; also: nearly all actives have a fitted effect of over 35% in size
VACV Venus inh = vaccinia inhibition (Venus reporter); Vaccinia virus Venus reporter expression, fluorescence; Potency, µM (titrated, usually from 36.5 µM), most hits filed as inhibitors; 330,000 tested, 0.46% active; calls by dose curve; tested in A549 cells; also: nearly all actives have a fitted effect of over 30% in size
Large screens that a line does not name were inactive. Most compounds without a hit are left out; they make up all but 11% or so of the library. Unless noted, calls follow the shape of the dose curve; as a rule, active = well fitted inhibition curve with a large enough effect; inconclusive = small, poorly fitted or top-dose-only effect, or another doubt; inactive = no such curve, though single readings can be large or run the other way.

CCCN(S(=O)(=O)c1ccc(OCC)cc1)S(=O)(=O)c1cccs1	Pf growth 48h 10.4µM, Pf growth 96h inconclusive, HCV inh inconclusive
Cc1cc(C)n2nc(SCC(=O)N3CCCCC3C)nc2n1 (configuration not stated)	none (no result: Pf growth 48h, Pf growth 96h, NS1 inh, Vaccinia mCherry, VACV Venus inh)
Cc1ccc(-c2nc(N)sc2CC(=O)OCC(=O)NC2CCCC(C)C2C)cc1 (configuration not stated)	none
CCOc1ccc(C2SCC(=O)N2c2c(C)n(C)n(-c3ccccc3)c2=O)cc1 (configuration not stated)	none (no result: Vaccinia mCherry)
COc1cc(-n2nnnc2SCC(=O)N2CCN(c3ccc(F)cc3)CC2)c(OC)cc1Cl	Pf growth 48h 15µM, HCV inh 11µM (no result: Pf growth 96h)
N=c1c(-c2nc3ccccc3[nH]2)cc(C(=O)c2ccco2)nn1-c1ccccc1	Pf growth 48h inconclusive, Pf growth 96h inconclusive, HCV inh 7.94µM (no result: Vaccinia mCherry, VACV Venus inh)
COc1ccc(CCn2c(C(C)C)nc3c(c(=O)c4ccccc4n3C)c2=O)cc1	Pf growth 48h 12µM, Pf growth 96h 1.9µM, HCV inh inconclusive (no result: Vaccinia mCherry, VACV Venus inh)
COc1cc(/C=C(\C#N)c2nn(CCO)c(N)c2C#N)cc(OC)c1OC	Pf growth 48h 7.38µM, HCV inh inconclusive
O=C(CSc1nnc2c(Cl)cc(C(F)(F)F)cn12)NCc1ccc(F)cc1	Pf growth 48h inconclusive, Pf growth 96h 8.28µM
CC1CCCC(NC(=O)CSC2CCCCC2)C1C (configuration not stated)	Pf growth 48h inconclusive
COc1ccccc1-c1nn2c(-c3cc(-c4ccccc4)n[nH]3)nnc2s1	none (no result: Pf growth 48h, Pf growth 96h, HCV inh, NS1 inh)
Cc1ccc(NC(=O)NCCN2CCCCC2)cc1C	Pf growth 96h 17µM (no result: Vaccinia mCherry, VACV Venus inh)
Cc1nn2c(=O)cc(CSc3nc4ccccc4[nH]3)nc2s1	NS1 inh inconclusive (no result: Pf growth 48h)
CCC(=O)N1CC2(CC(c3cccc(NC(=O)CC(c4ccccc4)c4ccccc4)c3)=NO2)C[C@H]1C(N)=O (some centres not stated)	none
COc1ccc(CC(=O)Nc2cccc(/C(C)=N/NC(=O)C3(C)CC3(Br)Br)c2)cc1 (configuration not stated)	Pf growth 48h inconclusive, Pf growth 96h inconclusive, HCV inh 10µM (no result: Vaccinia mCherry, VACV Venus inh)
COC(=O)c1ccc(CSc2nnc(Nc3ccccc3OC)s2)o1	none
Cc1cccc(/C=C/C(=O)c2ccc(NC3=NCCCS3)cc2)c1	HCV inh 11µM, VACV Venus inh inconclusive
COC(=O)Cc1ccccc1NS(=O)(=O)c1ccc(C)cc1	none (no result: Pf growth 48h, Pf growth 96h, HCV inh, NS1 inh)
Cc1ccc(S(=O)(=O)Nc2ccccc2CNc2ccc(Br)cn2)cc1	Pf growth 48h 12µM, HCV inh inconclusive
Cc1ccc(-n2c3nc(=O)[nH]c(=O)c-3cc3cc([N+](=O)[O-])ccc32)cc1C	HCV inh 35µM
CCCC(=O)N(Cc1cc(=O)[nH]c2ccccc12)c1cccc(C)c1	Pf growth 48h 12µM, Pf growth 96h 8.3µM
COc1ccc(CN2CC(C(N)=O)Oc3ccccc32)cc1F (configuration not stated)	none
COc1cccc(N2C(=O)CN(Cc3cc(OC)c(OC)c(OC)c3)C2=S)c1	Pf growth 48h 0.33µM
CC(=O)Nc1c(O)c2ccccc2[nH]c1=O	Pf growth 96h inconclusive
CCN(CC)CCNC(=O)c1cc2c(=O)n(CC)c3ccccc3c2s1	Pf growth 48h inconclusive, Pf growth 96h inconclusive, HCV inh inconclusive
Cc1ccc(NC(=O)c2cc([N+](=O)[O-])ccc2NCc2cccnc2)cc1Cl	Pf growth 48h 5.9µM, Pf growth 96h 2.1µM, HCV inh inconclusive (no result: Vaccinia mCherry, VACV Venus inh)
C/C(=N\NC(=O)C1(C)CC1(Br)Br)c1cccc(NC(=O)C(C)(C)C)c1 (configuration not stated)	Pf growth 96h inconclusive
CCOC(=O)c1cc2c(=O)n3ccccc3nc2n(Cc2ccco2)c1=NC(=O)c1cccc(OC)c1	Pf growth 48h inconclusive, Pf growth 96h inconclusive, HCV inh inconclusive (no result: NS1 inh)
OC(CNCc1ccco1)COc1ccccc1 (configuration not stated)	none
COc1ccc(-c2[nH]ncc2CN(CC2CCC(=O)N2)C(C)C)cc1F (configuration not stated)	Pf growth 96h 8.3µM
Nc1scc2c(C(=O)N/N=C/c3ccc(Cl)cc3)nn(-c3ccccc3)c(=O)c12	Pf growth 48h inconclusive, Pf growth 96h 5.2µM (no result: Vaccinia mCherry, VACV Venus inh)
O=C(/C=C/c1cccs1)N1CCC2(CC1)Oc1ccc(Cl)cc1C(=O)C21CC(c2ccc(Cl)cc2)=NO1 (configuration not stated)	none (no result: Pf growth 48h, Pf growth 96h, NS1 inh)
NO	none (no result: Pf growth 48h, Pf growth 96h, HCV inh, Vaccinia mCherry, VACV Venus inh)
